Compound activity as filed in PubChem BioAssay.
Rows were chosen to be rich in hits. Some 4.8% of all compounds tested hit in one or more screens of this group.
S2 tox – Viability Counterscreen for Primary qHTS for Inhibitors of ATXN expression. S2 cells (HEK-293 line with an ATXN2-luciferase reporter) viability, CellTiter-Fluor protease fluorescence, 24 h. Potency, µM (highest dose often 56.7 µM), hits mostly cytotoxic. actives 0.49% (n = 400,000). AID 651635, 2014; note: potency is the fitted concentration of half-maximal effect; nearly all actives have a fitted effect of over 40% in size
ATXN2 expr inh – Primary qHTS for Inhibitors of ATXN expression. AID 1745845, 2022. Potency, µM (series often up to 57 µM), inactives show top-dose activity change, negative = inhibition, usual class: inhibitors. actives 0.72% (n = 360,000). HEK-293 ATXN2-luciferase reporter, luminescence, 24 h; note: potency is the fitted concentration of half-maximal effect; % is set by controls: 0 for no effect and ±100 for the full control effect; nearly all actives have a fitted effect of over 55% in size
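qHTS (up to 57 uM final) was run with 24 h compound exposure of reporter cells at 37 °C. Each well was multiplexed: SteadyGlo luminescence measured ATXN2-luciferase expression after a fluorogenic Gly-Phe-AFC viability readout (25 uM final).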
USP1-UAF1 inh – Inhibitors of USP1/UAF1: Primary Screen. Ubiquitin carboxyl-terminal hydrolase 1 (Homo sapiens), O94782. recombinant USP1/UAF1, Ub-Rhodamine cleavage fluorescence. Potency, µM (doses to about 57.1 µM), for the others: at the highest dose activity change, negative = inhibition, actives largely listed as inhibitors. actives 0.23% (n = 390,000). AID 743255, 2014; note: potency is the fitted concentration of half-maximal effect; % is set by controls: 0 for no effect and ±100 for the full control effect; nearly all actives have a fitted effect of over 60% in size
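1 nM enzyme complex + cpd, 15 min RT; start with Ub-Rho 150nM final; kinetic fluorescence ex 480/em 540, 6 reads q60 s. Buffer 50mM HEPES pH 7.8, 0.5mM EDTA, 0.1 mg/ml BSA, 1mM TCEP, 0.01% Tween-20.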
USP2a inh – qHTS Assay for Inhibitors of Ubiquitin-specific Protease USP2a Using CHOP2 as the Reporter. USP2 core, Ub-CHOP2 coupled fluorogenic reporter, 485/531. Potency, µM (doses to about 38.3 µM), inactives show at the top dose activity change, negative = inhibition, actives largely listed as inhibitors. actives 0.01% (n = 330,000);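 note: potency is the fitted concentration of half-maximal effect; plate controls were DMSO wells for no effect and full inhibition by NEM control for full effect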
Target sequence (O75604 whole entry, looked up): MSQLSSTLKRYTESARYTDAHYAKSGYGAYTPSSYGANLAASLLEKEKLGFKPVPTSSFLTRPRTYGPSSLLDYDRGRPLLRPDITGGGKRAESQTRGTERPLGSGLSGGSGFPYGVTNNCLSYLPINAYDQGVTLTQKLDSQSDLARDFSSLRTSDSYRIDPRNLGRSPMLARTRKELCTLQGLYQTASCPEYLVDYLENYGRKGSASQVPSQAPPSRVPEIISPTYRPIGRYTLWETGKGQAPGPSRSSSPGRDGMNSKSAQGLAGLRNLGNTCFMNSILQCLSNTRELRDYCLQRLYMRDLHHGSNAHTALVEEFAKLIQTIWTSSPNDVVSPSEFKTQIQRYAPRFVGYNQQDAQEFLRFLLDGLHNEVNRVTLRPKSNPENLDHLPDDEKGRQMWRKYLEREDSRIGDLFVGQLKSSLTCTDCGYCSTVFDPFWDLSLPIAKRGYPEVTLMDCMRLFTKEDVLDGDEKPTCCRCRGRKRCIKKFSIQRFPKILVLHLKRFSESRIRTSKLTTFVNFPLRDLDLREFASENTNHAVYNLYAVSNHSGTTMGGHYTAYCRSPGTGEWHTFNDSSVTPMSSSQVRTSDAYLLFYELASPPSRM
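Cell-free coupled assay: 10nM USP2 core preincubated 30min RT with compound in Tris-HCl pH 8.0/CaCl2/CHAPS buffer, then 25nM Ub-CHOP2 and 25nM reporter substrate; fluorescence (Ex 485/Em 531) read after 60min RT, normalized to NEM inhibition, concentration-response curves fitted.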
IL1B secr inh – qHTS for Inhibitors of Inflammasome Signaling: IL-1-beta AlphaLISA Primary Screen; actives 4.7% (n = 360,000); activity change, % at 57.5 µM; THP-1 LPS/ATP IL-1B secretion, AlphaLISA, 16 h; hits give low values; in the data active = activity change below about -50%; inconclusive = mostly about -30% to -49%; note: % is set by controls: 0 for no effect and ±100 for the full control effect
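THP-1 cells pretreated 1 hr with compounds (up to 57.5 uM final), then stimulated with LPS (250 ng/mL final) plus ATP (1.25 mM final); secreted IL-1B measured by AlphaLISA after 16 hr, decreased signal indicating inhibition.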
Starred values were filed as active, the others as inactive; i = inactive; u = inconclusive; x = no result given; [ ] = another dose, or the depositor's remark. Unless noted, calls come from the whole dose curve; as a rule, active = well fitted curve in the direction sought with a large enough effect; inconclusive = small, poorly fitted or top-dose-only effect, or another doubt; inactive = no such curve, though single readings can be large; an effect the other way counts as inactive or inconclusive.

SMILES	S2 tox	ATXN2 expr inh	USP1-UAF1 inh	USP2a inh	IL1B secr inh
COc1cccc(-c2ncc3ccccc3c2COC(=O)c2ccco2)c1	i	-8%	-8%	-1%	34
CC(=O)c1cccc(-c2ccnc3c2CC(C(=O)NCc2ccncc2)O3)c1 (stereo not given)	i	8%	x	x	32
O=C(COc1ccc(S(=O)(=O)N2CCOCC2)cc1)NCCc1ccc(Cl)cc1	i	x	-14%	x	-24
COc1ccccc1N1CCN(CCNC(=O)Nc2cccc(C)c2C)CC1	i	-25%	-9%	0%	-86*
COc1ccccc1OCC(=O)Nc1cc(S(=O)(=O)N2CCOCC2)ccc1N1CCCCC1	i	0%	-16%	-2%	-55*
O=C1c2cccc3c(O)ccc(c23)C(=O)N1c1ccc(Cl)cc1	x	50%	28µM*	u	45
CCC(C)(C)C1CCC2(CC1)NC(=O)N(CC(=O)NCCc1ccc(OC)c(OC)c1)C2=O (stereo not given)	i	-4%	-7%	-2%	-27
O=C1/C(=C/c2ccccc2)CN(C(=O)CCN2CCOCC2)C/C1=C\c1ccccc1	21µM*	27µM*	-7%	x	-101*
COc1ccc(CNCC(O)COc2ccc3[nH]c(=O)ccc3c2)cc1OC (stereo not given)	i	x	x	x	x
Cc1c2cnn(CC(=O)NCCCN3CC(C)CC(C)C3)c(=O)c2c(C)n1Cc1ccccc1Cl (stereo not given)	i	-8%	-6%	1%	-58*
COCCNc1nc(Nc2ccc(C)cc2C)c2sc(-c3ccccc3)cc2n1	u	-19%	x	x	-25
CC(O)/C=C/c1ccc2ccccc2n1 (stereo not given)	u	67%	2%	3%	-96*
C=CCOc1ccccc1CN(C(=O)CCl)c1ccc2c(c1)OCO2	x	u	-22%	1%	-106*
C/C(=N\Nc1ccccn1)c1ccc2c(c1)OCO2	i	68%	-12%	0%	-6
c1csc(-c2nc(NCC3CCCO3)c3ccccc3n2)c1 (stereo not given)	i	-5%	-7%	5%	-90*
C/C(=N\NC(=O)COc1cccc(C)c1)c1ccc2ccccc2c1O	i	u	-7%	2%	72
O=C(Nc1ccc2c(c1)CCCN2C(=O)c1cccs1)c1cccc(C(F)(F)F)c1	35µM*	u	-17%	x	x
Cc1nc2sccn2c1CN1CCOc2ccc(CN3C[C@@H](C)O[C@@H](C)C3)cc2C1	i	x	x	x	x
CC(O)(COc1ccccc1)c1ccc2c(c1)CN(Cc1ccccn1)CCO2 (stereo not given)	i	x	x	x	x
O=C(Nc1ccccc1)C(c1ccccc1)C1CCCC1 (stereo not given)	i	-20%[11.3 µM]	-2%	2%	-91*
CCc1c(-c2ccccc2)ncn1Cc1cccc(-c2ccccc2)c1	x	x	x	x	-22
COCCCNC(=O)c1ccc(-n2nc(C(F)(F)F)cc2-c2cccs2)cc1	i	-36%	-8%	3%	u
C/C(=N\NC(=O)c1ccccc1F)c1ccc2c(c1)Nc1ccccc1S2	i	10%	78%	-7%	u
Cc1cc(O)ccc1Nc1cc(-c2cccc(N)c2)ncn1	i	31%	x	x	u
CCCCCCCCCCCCCCC[C@H](O)[C@@H](N)CO	i	5%	x	x	x
SMILES	S2 tox	ATXN2 expr inh	USP1-UAF1 inh	USP2a inh	IL1B secr inh
COc1ccc(OC)c(CN2CCCC(c3nc(C)ncc3-c3ccc(F)cc3)C2)c1 (stereo not given)	i	x	x	x	x
O=C(NCc1cccnc1)c1ccc(COc2ccccc2Br)cc1	u	u	-19%	2%	-87*
Cc1ccccc1C(c1ncccc1C)N(C)C(=O)C1CCN(CCOc2ccc(Cl)cc2Cl)CC1 (stereo not given)	25µM*	u	x	x	u
COc1ccc(/C=C2\SC(N3CCCCC3)=NC2=O)cc1	i	-6%	-15%	2%	-1
COc1ccc2c(c1)[C@H]1[C@H](CO2)[C@H](c2ccccc2)[C@]2(C)C(=O)Nc3ccc(F)cc3C(=O)N12	i	-3%	-26%	-10%	-57*
COCCN(CC(=O)NC1CCCCC1)C(=O)/C=C/C(=O)c1ccc(OC)cc1O	x	u	-15%	1%	-101*
Cc1ccc2[nH]cc(CCNC(=O)c3ccc4c(c3)OCO4)c2c1	i	3%	-16%	0%	-53*
O=C(c1ccccc1)c1ccc(Oc2ccc([N+](=O)[O-])cc2[N+](=O)[O-])cc1	i	41%	u	x	-95*
Cc1ccc(COC(=O)c2nn(C)c(=O)c3ccccc23)cc1	i	-16%	1%	6%	41
CCCCC/C=C\C/C=C\CCCCCCCC(=O)NC(C)c1ccccc1 (stereo not given)	i	-11%	x	x	x
CCNc1nc(CN2CCOCC2)nc2sc3c(c12)CCC3	i	-13%	1%	4%	-15
CCOC(=O)c1nnc(-c2ccc(C)cc2)nc1Sc1ccc(Cl)cc1	i	-9%	-13%	1%	5
Clc1ccccc1OCCNc1nc(NCC2CC2)nc2ccsc12	u	u	x	x	-16
Cc1ccc(/C=C/C(=O)NCCc2cccc(Cl)c2)o1	i	12%	-13%	0%	-65*
CC(C)(C)c1ccc(C(=O)NCCC(=O)Nc2cc(Cl)ccc2N2CCOCC2)cc1	u	x	-22%	-10%	-12
COc1ccc([N+](=O)[O-])cc1NC(=O)Nc1cccc(Cl)c1	i	u	-9%	2%	-19
CC(=O)Nc1ccc(-c2csc(Nc3cc(C)ccn3)n2)cc1	u	-5%	-15%	-1%	-104*
O=C(O)CCN1C(=O)/C(=C/c2ccc(-c3nc4ccccc4s3)o2)SC1=S	i	-1%	7.1µM*	4%	17
O=C(c1cc(-c2ccncc2)nc2ccc(Br)cc12)N1CCN(Cc2ccc3c(c2)OCO3)CC1	u	-25%	-9%	-1%	-63*
COc1ccccc1CNC(=O)COC(=O)c1ccccc1-c1ccccc1	i	-7%	-8%	-1%	-83*
